Measurements published in PubChem BioAssay (EPA / NIEHS).
“And” between values parts separate entries of the source, which are not always exact repeats. Equal values may be shown once. Results filed as inconclusive are left out. Some compounds were tested as several samples or in several runs, with calls that do not always agree. The source made the active and inactive calls. How the source made its calls, unless noted: active means hit-call score of the fitted dose curve at least 0.9, where 1 is the maximum; inactive means score below 0.9.

Key:
[1] = target: Estrogen-related receptor gamma (Homo sapiens) (UniProt P62508); assay: ATG_ERRg_TRANS: Attagene TRANS-FACTORIAL HepG2 Assay for human Estrogen-Related Receptor gamma (ERRg) (AID 2282977; active means hit-call score of the fitted dose curve at least 0.9, where 1 is the maximum;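 further: hits increase reporter signal over DMSO so potencies reflect activators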); conditions: HepG2 Attagene TRANS reporter, ERRg transactivation
In short: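 Transfect HepG2 with multiple GAL4-UAS reporter transcription units; dose chemicals 24 h; isolate RNA, reverse-transcribe with oligo(dT), PCR-amplify, label with 6-FAM, digest with HpaI; size fragments by capillary electrophoresis. DMSO serves as negative control.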

[2] = target: Glucocorticoid receptor (Homo sapiens) (UniProt P04150); assay: ATG_GR_TRANS: Attagene TRANS-FACTORIAL HepG2 Assay for human Glucocorticoid Receptor (GR) (AID 2282978; active means hit-call score of the fitted dose curve at least 0.9, where 1 is the maximum;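 further: activators score as hits since higher reporter transcript over DMSO is fitted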); conditions: HepG2 Attagene TRANS GR reporter, mRNA transcription
In short: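 Measurement of GAL4-UAS-driven reporter mRNA in human HepG2 liver cells 24 h post-dosing, using RT-PCR with fluorescent labelling and capillary electrophoresis; the transfected constructs report exogenous NR-GAL4 chimera activity, fitted upward against DMSO.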

[3] = target: Oxysterols receptor LXR-alpha (Homo sapiens) (UniProt Q13133); assay: ATG_LXRa_TRANS: Attagene TRANS-FACTORIAL HepG2 Assay for human Liver X Receptor alpha (LXRa) (AID 2282980; active means hit-call score of the fitted dose curve at least 0.9, where 1 is the maximum); conditions: HepG2 Attagene TRANS reporter, LXRa transactivation
In short: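 HepG2 cells transiently transfected with GAL4-UAS reporter units for chimeric NR-Gal4 proteins, exposed to chemicals for 24 h. Reporter mRNA quantified by RT-PCR and capillary electrophoresis; gain of signal fitted relative to DMSO.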

[4] = target: Oxysterols receptor LXR-beta (Homo sapiens) (UniProt P55055); assay: ATG_LXRb_TRANS: Attagene TRANS-FACTORIAL HepG2 Assay for human Liver X Receptor beta (LXRb) (AID 2282981; active means hit-call score of the fitted dose curve at least 0.9, where 1 is the maximum); conditions: HepG2 Attagene TRANS GAL4-LXRb reporter, mRNA
In short: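 HepG2 cells transiently transfected with GAL4-UAS reporter units for chimeric NR-Gal4 proteins, dosed for 24 h. Reporter transcripts measured by RT-PCR and capillary electrophoresis; gain-of-signal fitting relative to DMSO.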

[5] = target: Hepatocyte nuclear factor 4-alpha (Homo sapiens) (UniProt P41235); assay: ATG_HNF4a_TRANS: Attagene TRANS-FACTORIAL HepG2 Assay for human Hepatocyte Nuclear Factor 4 alpha (HNF4a) (AID 2282982; active means hit-call score of the fitted dose curve at least 0.9, where 1 is the maximum); conditions: HepG2 HNF4a transactivation reporter, mRNA readout
In short: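 HepG2 cells transiently transfected with HNF4a-Gal4 chimera and GAL4-UAS reporter units, dosed for 24 h. Reporter mRNA measured by RT-PCR, fluorescent primer extension and capillary electrophoresis; gain-of-signal fitted relative to DMSO.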

[6] = ATG_M_06_TRANS: Attagene TRANS-FACTORIAL HepG2 Assay for M06 Transcription Factor (Internal Marker) (AID 2282983; active means hit-call score of the fitted dose curve at least 0.9, where 1 is the maximum;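 on AC50: potency for rise in reporter mRNA above DMSO baseline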); conditions: HepG2 Attagene TRANS M06 internal marker reporter
In short: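 HepG2 cells transiently transfected with GAL4-UAS multiple reporter units, dosed 24 h. Reporter RNA reverse-transcribed, PCR-amplified, 6-FAM-labeled, HpaI-digested and quantified by capillary electrophoresis; this internal-marker signal fitted upward relative to DMSO.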

[7] = ATG_M_32_TRANS: Attagene TRANS-FACTORIAL HepG2 Assay for M32 Transcription Factor (Internal Marker) (AID 2282984; active means hit-call score of the fitted dose curve at least 0.9, where 1 is the maximum;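 further: transcript level of a background control reporter unit measured by RT-PCR and capillary electrophoresis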); conditions: HepG2 Attagene TRANS M32 internal marker reporter
In short: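 HepG2 cells transiently transfected with GAL4-UAS reporter units, dosed for 24 hours. Reporter mRNA quantified by RT-PCR, 6-FAM labelling, HpaI digestion and capillary electrophoresis; internal-marker signal fitted upward relative to DMSO.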

[8] = target: Nuclear receptor subfamily 4 group A member 2 (Homo sapiens) (UniProt P43354); assay: ATG_NURR1_TRANS: Attagene TRANS-FACTORIAL HepG2 Assay for human Nuclear Receptor Related Protein 1 (NURR1) (AID 2282985; active means hit-call score of the fitted dose curve at least 0.9, where 1 is the maximum); conditions: HepG2 Attagene TRANS reporter, mRNA readout
In short: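 HepG2 cells transiently transfected with NURR1-Gal4 chimera and GAL4-UAS reporter units; after 24 hr compound exposure, reporter mRNA quantified by RT-PCR and capillary electrophoresis; gain of signal fitted against DMSO.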

[9] = target: Transcriptional activator Myb (Homo sapiens) (UniProt P10242); assay: ATG_Myb_CIS: Attagene CIS-FACTORIAL HepG2 Assay for human Myeloblastosis (Myb) Proto-Oncogene Transcription Factor (AID 2282986); conditions: HepG2 Attagene CIS-FACTORIAL Myb reporter transcription; actives raise or lower the signal
In short: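 Fluorescence signals from capillary electrophoresis of RT-PCR-amplified reporter cDNA give the read-out. Cells: HepG2 transfected with multiple cis-regulated reporter units. Exposure lasts 24 hours; DMSO defines baseline for gain or loss of signal.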

[10] = target: Nuclear respiratory factor 1 (Homo sapiens) (UniProt Q16656); assay: ATG_NRF1_CIS: Attagene CIS-FACTORIAL HepG2 Assay for human Nuclear Respiratory Factor 1 (NRF1) Orphan Gene (AID 2282987); conditions: HepG2 NRF1 cis-element reporter, Attagene multiplex; actives raise or lower the signal
In short: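 Transcriptional reporter readout, one component of a 52-endpoint multiplexed HepG2 panel. Exposure 24 h; mRNA detected via RT-PCR and fluorescent capillary electrophoresis; fitting in both directions against DMSO.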

[11] = ATG_NFI_CIS: Attagene CIS-FACTORIAL HepG2 Assay for human Nuclear Factor I (NFI) (AID 2282989); conditions: HepG2 cis-regulatory reporter, NFI response element transcription; actives raise or lower the signal
In short: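 After transient transfection of HepG2 with cis-promoter reporter constructs and 24 h dosing, RNA is reverse-transcribed, amplified, 6-FAM end-labelled and HpaI-digested before capillary analysis. Bidirectional curve fitting against DMSO.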

[12] = ATG_NF_kB_CIS: Attagene CIS-FACTORIAL HepG2 Assay for human Nuclear Factor Kappa B (NF-kB) (AID 2282991); conditions: HepG2 Attagene cis-factorial NF-kB reporter mRNA; actives raise or lower the signal
In short: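 HepG2, transient multi-reporter transfection, cis promoter elements (endogenous TFs). 24 h exposure. Total RNA → RT → PCR → 6-FAM label → HpaI → CE. Gain/loss vs DMSO.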

[13] = ATG_NRF2_ARE_CIS: Attagene CIS-FACTORIAL HepG2 Assay for human Nuclear Factor Erythroid 2 Related Factor 2 (NFR2) response to Antioxidant Response Elements (ARE) (AID 2282992); conditions: HepG2 Attagene ARE/NRF2 reporter, transcription factor activity; actives raise or lower the signal
In short: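 HepG2 cells transiently transfected with multiplexed cis-regulated reporter transcription units measure endogenous transcription factor activity. Reporter mRNA at 24 h is quantified by RT-PCR, fluorescent labelling and capillary electrophoresis, with bidirectional fitting relative to DMSO.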

[14] = ATG_Oct_MLP_CIS: Attagene CIS-FACTORIAL HepG2 Assay for human Octamer-Binding Transcription Factor (Oct) (AID 2282993); conditions: HepG2 Attagene cis-factorial Oct reporter, mRNA; actives raise or lower the signal
In short: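 Cells of the HepG2 line express promoter-controlled reporter sequences whose mRNA levels, after 24 h treatment, are measured by RT-PCR and capillary electrophoresis. Increases and decreases are scored relative to DMSO.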

[15] = target: Cellular tumor antigen p53 (Homo sapiens) (UniProt P04637); assay: ATG_p53_CIS: Attagene CIS-FACTORIAL HepG2 Assay for human p53 Transcription Factor (AID 2282994); conditions: HepG2 p53 cis-element reporter, Attagene mRNA; actives raise or lower the signal
In short: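 HepG2 cells transiently transfected with multiplexed cis-regulated reporter transcription units read endogenous TF activity. After 24 h compound exposure, reporter mRNA was quantified by RT-PCR, fluorescent labelling, HpaI digestion and capillary electrophoresis; bidirectional fits versus DMSO baseline.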

[16] = target: Bile acid receptor (Homo sapiens) (UniProt Q96RI1); assay: ATG_FXR_TRANS: Attagene TRANS-FACTORIAL HepG2 Assay for Farnesoid X Receptor (FXR) (AID 2282979; active means hit-call score of the fitted dose curve at least 0.9, where 1 is the maximum;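 further: hits raise reporter mRNA above DMSO so AC50 marks FXR activation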); conditions: HepG2 Attagene TRANS FXR-GAL4 reporter transcription
In short: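 HepG2 cells were transiently transfected with GAL4-UAS reporters driven by chimeric NR-Gal4 proteins and dosed for 24 h. Reporter mRNA was quantified by RT-PCR, fluorescent labelling, HpaI digestion and capillary electrophoresis, with gain of signal scored versus DMSO.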

[17] = BSK_3C_TissueFactor: BioMAP Diversity Plus: 3C Assay for Tissue Factor Biomarker Activity (AID 2282997); conditions: BioMAP 3C HUVEC, tissue factor biomarker readout; actives raise or lower the signal
In short: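 HUVEC were treated 24 h, then surface tissue factor measured by ELISA and fitted bidirectionally against DMSO. Parallel SRB total-protein staining assessed overt cytotoxicity at the same time point.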

[18] = BSK_3C_uPAR: BioMAP Diversity Plus: 3C Assay for Urokinase-type plasminogen activator receptor (uPAR) Biomarker Activity (AID 2282998); conditions: BioMAP 3C HUVEC, uPAR biomarker ELISA; actives raise or lower the signal
In short: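 Endothelial primary cells of human umbilical vein origin received test chemical; 24 h later uPAR was assayed by ELISA. Fitting was bidirectional, DMSO as negative control.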

[19] = BSK_3C_VCAM1: BioMAP Diversity Plus: 3C Assay for Vascular cell adhesion molecule 1 (VCAM1) Biomarker Activity (AID 2282999); conditions: BioMAP 3C HUVEC, VCAM1 ELISA, cytokine-stimulated; actives raise or lower the signal
In short: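 Human umbilical vein endothelial cells (3C system), biomarker read by ELISA 24 h after dosing; bidirectional fit against DMSO baseline. Cytotoxicity tracked by SRB total-protein staining in parallel cultures at biomarker time.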

[20] = target: Myc proto-oncogene protein (Homo sapiens) (UniProt P01106); assay: ATG_Myc_CIS: Attagene CIS-FACTORIAL HepG2 Assay for human Myelocytomatosis (Myc) Proto-Oncogene Transcription Factor (AID 2282990); conditions: HepG2, Attagene cis-reporter transcription factor activity; actives raise or lower the signal
In short: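 Read-out: fluorescent reporter mRNA fragments resolved by capillary electrophoresis after RT-PCR. Human HepG2 liver cells carried transfected cis-element reporter units and were dosed for 24 h. Gain or loss of signal fitted relative to DMSO baseline.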

Measured: AC50

Transcriptional activator Myb (Homo sapiens), sequence (P10242 whole entry, looked up): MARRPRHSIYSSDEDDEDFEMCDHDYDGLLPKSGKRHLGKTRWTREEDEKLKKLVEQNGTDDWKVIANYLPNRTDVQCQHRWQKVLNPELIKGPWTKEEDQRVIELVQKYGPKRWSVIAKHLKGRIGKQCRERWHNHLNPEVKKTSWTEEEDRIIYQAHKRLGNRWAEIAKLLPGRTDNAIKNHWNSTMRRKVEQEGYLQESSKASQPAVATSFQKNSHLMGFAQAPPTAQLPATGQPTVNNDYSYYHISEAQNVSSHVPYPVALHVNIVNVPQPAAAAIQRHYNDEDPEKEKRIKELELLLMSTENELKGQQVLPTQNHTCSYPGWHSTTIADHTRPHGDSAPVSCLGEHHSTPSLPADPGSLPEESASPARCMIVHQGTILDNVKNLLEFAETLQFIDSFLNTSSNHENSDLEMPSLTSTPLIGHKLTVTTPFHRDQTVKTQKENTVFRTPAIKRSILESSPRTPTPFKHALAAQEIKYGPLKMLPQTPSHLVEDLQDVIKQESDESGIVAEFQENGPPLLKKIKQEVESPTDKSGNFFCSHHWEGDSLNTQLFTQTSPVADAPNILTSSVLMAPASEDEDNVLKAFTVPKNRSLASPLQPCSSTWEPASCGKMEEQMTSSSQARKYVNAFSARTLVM
Hepatocyte nuclear factor 4-alpha (Homo sapiens), sequence (P41235 whole entry, looked up, the tested form may be a part): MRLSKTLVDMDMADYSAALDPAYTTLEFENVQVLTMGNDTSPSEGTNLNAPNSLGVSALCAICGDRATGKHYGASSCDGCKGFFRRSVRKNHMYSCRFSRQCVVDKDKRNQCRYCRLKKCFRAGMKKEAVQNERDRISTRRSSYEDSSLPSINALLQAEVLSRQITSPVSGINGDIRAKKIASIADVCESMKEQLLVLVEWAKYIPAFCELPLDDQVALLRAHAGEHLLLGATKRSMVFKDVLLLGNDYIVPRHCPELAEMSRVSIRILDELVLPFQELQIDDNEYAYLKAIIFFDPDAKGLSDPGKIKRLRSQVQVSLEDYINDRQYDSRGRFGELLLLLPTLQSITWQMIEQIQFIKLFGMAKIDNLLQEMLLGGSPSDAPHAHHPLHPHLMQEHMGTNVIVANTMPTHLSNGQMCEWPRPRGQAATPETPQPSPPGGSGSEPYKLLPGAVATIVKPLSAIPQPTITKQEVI
Bile acid receptor (Homo sapiens), sequence (Q96RI1 whole entry, looked up, the tested form may be a part): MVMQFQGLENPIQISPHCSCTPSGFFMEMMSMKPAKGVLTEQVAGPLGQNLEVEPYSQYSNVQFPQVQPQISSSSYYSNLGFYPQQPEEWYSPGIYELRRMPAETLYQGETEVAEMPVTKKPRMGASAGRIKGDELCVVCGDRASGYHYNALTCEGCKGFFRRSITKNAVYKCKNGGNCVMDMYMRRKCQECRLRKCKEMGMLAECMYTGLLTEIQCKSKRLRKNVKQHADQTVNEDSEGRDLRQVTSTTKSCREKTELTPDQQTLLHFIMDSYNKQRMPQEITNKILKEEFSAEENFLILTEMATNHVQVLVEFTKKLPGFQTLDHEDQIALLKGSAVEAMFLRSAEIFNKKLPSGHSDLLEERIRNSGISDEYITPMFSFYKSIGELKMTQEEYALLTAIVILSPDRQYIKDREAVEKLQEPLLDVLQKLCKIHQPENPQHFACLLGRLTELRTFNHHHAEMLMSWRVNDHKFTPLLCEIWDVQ
Oxysterols receptor LXR-alpha (Homo sapiens), sequence (Q13133 whole entry, looked up, the tested form may be a part): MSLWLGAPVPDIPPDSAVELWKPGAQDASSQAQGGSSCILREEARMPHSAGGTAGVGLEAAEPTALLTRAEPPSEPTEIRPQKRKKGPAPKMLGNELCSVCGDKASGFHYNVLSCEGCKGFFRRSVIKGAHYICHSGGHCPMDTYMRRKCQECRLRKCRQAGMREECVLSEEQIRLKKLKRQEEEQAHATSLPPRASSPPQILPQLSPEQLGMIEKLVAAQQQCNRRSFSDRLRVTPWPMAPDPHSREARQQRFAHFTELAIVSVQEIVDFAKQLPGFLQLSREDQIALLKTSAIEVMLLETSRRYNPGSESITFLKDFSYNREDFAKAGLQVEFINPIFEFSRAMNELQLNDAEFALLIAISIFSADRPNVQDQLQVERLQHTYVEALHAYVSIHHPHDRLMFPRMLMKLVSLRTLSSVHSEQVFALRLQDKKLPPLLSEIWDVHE
Nuclear receptor subfamily 4 group A member 2 (Homo sapiens), sequence (P43354 whole entry, looked up, the tested form may be a part): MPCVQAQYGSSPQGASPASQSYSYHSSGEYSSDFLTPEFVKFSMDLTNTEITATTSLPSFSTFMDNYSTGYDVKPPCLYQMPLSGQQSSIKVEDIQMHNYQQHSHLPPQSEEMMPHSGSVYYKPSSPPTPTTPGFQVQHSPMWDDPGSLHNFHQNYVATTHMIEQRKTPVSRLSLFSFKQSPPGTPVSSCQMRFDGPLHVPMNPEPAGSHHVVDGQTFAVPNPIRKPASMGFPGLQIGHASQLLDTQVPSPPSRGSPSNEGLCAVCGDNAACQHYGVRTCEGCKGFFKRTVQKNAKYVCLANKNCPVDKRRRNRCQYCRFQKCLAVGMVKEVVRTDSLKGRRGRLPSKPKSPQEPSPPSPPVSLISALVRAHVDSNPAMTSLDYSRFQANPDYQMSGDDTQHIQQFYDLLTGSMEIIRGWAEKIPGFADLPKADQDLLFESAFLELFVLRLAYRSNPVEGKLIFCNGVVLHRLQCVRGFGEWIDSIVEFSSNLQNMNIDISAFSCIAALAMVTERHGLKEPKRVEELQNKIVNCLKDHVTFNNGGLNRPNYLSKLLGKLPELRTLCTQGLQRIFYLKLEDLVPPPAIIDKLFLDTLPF
Myc proto-oncogene protein (Homo sapiens), sequence (P01106 whole entry, looked up, the tested form may be a part): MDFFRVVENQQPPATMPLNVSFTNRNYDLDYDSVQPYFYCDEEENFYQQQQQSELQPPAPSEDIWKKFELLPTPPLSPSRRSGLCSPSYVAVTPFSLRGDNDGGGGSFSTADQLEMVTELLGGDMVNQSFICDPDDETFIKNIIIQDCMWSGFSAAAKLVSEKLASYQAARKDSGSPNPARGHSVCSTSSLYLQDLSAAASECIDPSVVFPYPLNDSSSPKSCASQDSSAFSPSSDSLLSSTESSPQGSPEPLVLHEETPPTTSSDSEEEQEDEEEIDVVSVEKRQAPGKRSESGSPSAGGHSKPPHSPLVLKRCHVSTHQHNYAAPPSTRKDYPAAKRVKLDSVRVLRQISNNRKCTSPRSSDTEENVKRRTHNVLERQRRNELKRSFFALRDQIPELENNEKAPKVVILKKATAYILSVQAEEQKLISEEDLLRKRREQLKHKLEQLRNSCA
Cellular tumor antigen p53 (Homo sapiens), sequence (P04637 whole entry, looked up): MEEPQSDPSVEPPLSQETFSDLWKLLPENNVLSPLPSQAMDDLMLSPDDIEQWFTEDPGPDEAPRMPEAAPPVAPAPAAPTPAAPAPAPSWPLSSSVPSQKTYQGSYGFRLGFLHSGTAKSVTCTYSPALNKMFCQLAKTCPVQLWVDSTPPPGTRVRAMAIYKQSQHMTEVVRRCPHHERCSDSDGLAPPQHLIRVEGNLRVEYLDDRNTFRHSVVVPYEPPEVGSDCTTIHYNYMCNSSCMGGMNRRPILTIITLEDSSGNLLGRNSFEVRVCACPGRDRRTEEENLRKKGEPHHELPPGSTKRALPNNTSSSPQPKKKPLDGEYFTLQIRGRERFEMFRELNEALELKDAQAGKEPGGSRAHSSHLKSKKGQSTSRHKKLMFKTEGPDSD
Oxysterols receptor LXR-beta (Homo sapiens), sequence (P55055 whole entry, looked up, the tested form may be a part): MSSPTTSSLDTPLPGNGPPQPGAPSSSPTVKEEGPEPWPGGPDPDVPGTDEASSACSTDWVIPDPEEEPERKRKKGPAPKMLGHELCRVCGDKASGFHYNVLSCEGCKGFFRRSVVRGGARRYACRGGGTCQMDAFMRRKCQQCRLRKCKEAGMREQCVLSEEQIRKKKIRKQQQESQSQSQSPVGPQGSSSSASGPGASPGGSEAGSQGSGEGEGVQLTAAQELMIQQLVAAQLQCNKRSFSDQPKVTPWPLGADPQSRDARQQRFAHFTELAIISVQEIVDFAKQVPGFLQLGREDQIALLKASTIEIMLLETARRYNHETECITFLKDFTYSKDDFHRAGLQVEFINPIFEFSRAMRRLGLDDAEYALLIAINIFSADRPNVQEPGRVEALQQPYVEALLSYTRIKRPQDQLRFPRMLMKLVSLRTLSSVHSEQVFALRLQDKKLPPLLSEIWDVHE
Estrogen-related receptor gamma (Homo sapiens), sequence (P62508 whole entry, looked up, the tested form may be a part): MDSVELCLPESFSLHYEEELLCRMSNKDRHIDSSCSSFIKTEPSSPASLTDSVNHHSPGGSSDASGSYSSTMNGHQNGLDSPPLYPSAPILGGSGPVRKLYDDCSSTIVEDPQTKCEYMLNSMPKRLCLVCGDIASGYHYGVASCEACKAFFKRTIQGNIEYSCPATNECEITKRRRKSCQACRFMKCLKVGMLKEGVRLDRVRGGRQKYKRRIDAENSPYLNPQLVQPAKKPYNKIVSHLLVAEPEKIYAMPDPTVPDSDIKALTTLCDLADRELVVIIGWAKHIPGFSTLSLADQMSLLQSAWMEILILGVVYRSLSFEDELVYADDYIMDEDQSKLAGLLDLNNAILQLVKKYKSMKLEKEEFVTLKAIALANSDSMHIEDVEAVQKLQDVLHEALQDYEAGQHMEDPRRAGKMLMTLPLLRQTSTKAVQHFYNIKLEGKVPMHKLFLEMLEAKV
Nuclear respiratory factor 1 (Homo sapiens), sequence (Q16656 whole entry, looked up): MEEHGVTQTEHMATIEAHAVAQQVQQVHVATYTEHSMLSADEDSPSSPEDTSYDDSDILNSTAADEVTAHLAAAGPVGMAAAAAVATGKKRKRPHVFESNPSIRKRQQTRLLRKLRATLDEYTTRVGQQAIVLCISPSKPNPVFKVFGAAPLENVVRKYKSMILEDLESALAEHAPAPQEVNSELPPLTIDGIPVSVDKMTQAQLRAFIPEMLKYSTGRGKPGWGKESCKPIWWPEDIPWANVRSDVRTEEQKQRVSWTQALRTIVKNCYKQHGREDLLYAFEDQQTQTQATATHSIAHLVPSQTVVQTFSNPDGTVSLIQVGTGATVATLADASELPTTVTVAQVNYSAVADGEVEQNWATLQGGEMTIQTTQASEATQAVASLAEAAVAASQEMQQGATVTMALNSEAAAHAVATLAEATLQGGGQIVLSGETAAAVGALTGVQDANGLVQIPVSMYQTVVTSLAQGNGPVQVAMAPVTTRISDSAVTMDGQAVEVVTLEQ

Nc1ccc(S(=O)(=O)Nc2nccs2)cc1
not listed: [16] | [17] | [18] | [19] | [20]
inactive: all other assays above

OCCCC(F)(F)C(F)(F)C(F)(F)C(F)(F)C(F)(F)C(F)(F)C(F)(F)F
active: [6] 79.1 µM | [8] 16.6 µM and 17.2 µM | [9] 81.7 µM | [10] 126 µM | [11] 71.1 µM and 267 µM | [12] 73.6 µM | [13] 67.1 µM and 133 µM | [14] 50 µM and 245 µM | [17] 54.8 µM and 21.6 µM | [18] 44.8 µM and 43.5 µM | [19] 24.3 µM and 20.5 µM
inactive: [1] | [2] | [16] | [3] | [4] | [7] | [9] | [10] | [12] | [15]

CCCCC(CC)COP(=O)(O)OCC(CC)CCCC (centres undefined)
active: [13] 26.6 µM
not listed: [3] | [4] | [5] | [6] | [8] | [12] | [15] | [20]
inactive: all other assays above

FC(F)(F)C(F)(F)C(F)(F)C(F)(F)C(F)(F)C(F)(F)C(F)(F)Br
not listed: [8] | [11] | [20]
inactive: all other assays above

O=C(O)C(F)(F)C(F)(F)C(F)(F)C(F)(F)C(F)(F)C(F)(F)C(F)(F)C(F)(F)C(F)(F)C(F)(F)C(F)(F)C(F)(F)F
active: [15] 143 µM
not listed: [14] | [20]
inactive: all other assays above

O=C(O)C(F)(F)C(F)(F)C(F)F
not listed: [14]
inactive: all other assays above

FC(F)(F)C(F)(F)C(F)(F)C(F)(F)C(F)(F)C(F)(F)CCS
not listed: [2] | [5] | [14]
inactive: all other assays above
